# Measured values as given in the supplement of paper PMC9694430.
# How the values were obtained:
# Assay in all cases: thermal shift delta Tm vs DMSO control; higher = stronger stabilization (binding)
# Conditions in all cases: 12.5 µM; protein concentration 2 µM
# LOC_OS01G01410-cb001 = tested on: LOC_OS01G01410-cb001
# Summary of the method: (§1)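 Thermal shift values come from differential scanning fluorimetry on purified rice kinase domains made in E. coli, with melting temperatures obtained from Boltzmann fits. Samples of 19.5 μl held 2 μM kinase, 100 mM potassium phosphate pH 7.5, 150 mM NaCl, 10% glycerol, 5 × SYPRO Orange and compound in DMSO, and were heated from 25°C to 95°C at 0.05°C/s. Each shift is a triplicate mean relative to the DMSO-only protein sample.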
# LOC_OS01G02750-cb003 = tested on: LOC_OS01G02750-cb003
# Summary of the method: as §1
# LOC_OS01G10900-cb004 = tested on: LOC_OS01G10900-cb004
# Summary of the method: as §1
# LOC_OS01G13800-cb001 = tested on: LOC_OS01G13800-cb001
# Summary of the method: as §1
# LOC_OS01G14860-cb001 = tested on: LOC_OS01G14860-cb001
# Summary of the method: as §1
# LOC_OS01G21960-cb002 = tested on: LOC_OS01G21960-cb002
# Summary of the method: as §1
# LOC_OS01G39600-cb002 = tested on: LOC_OS01G39600-cb002
# Summary of the method: as §1
# LOC_OS01G48390-cb002 = tested on: LOC_OS01G48390-cb002
# Summary of the method: as §1
# LOC_OS01G51400-cb002 = tested on: LOC_OS01G51400-cb002
# Summary of the method: as §1
# LOC_OS01G52050-cb004 = tested on: T1, LOC_OS01G52050-cb004
# T1 sequence (whole entry): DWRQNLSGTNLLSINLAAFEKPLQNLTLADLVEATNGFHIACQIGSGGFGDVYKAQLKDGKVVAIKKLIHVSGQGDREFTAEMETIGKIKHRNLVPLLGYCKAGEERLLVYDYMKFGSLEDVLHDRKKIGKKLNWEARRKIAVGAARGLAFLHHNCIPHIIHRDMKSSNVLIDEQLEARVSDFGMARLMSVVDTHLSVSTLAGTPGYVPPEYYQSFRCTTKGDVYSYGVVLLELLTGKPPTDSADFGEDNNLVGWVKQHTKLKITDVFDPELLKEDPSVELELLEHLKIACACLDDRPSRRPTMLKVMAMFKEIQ
# Summary of the method: as §1
# LOC_OS01G57100-cb003 = tested on: LOC_OS01G57100-cb003
# Summary of the method: as §1
# LOC_OS01G60330-cb001 = tested on: LOC_OS01G60330-cb001
# Summary of the method: as §1
# LOC_OS01G60700-cb002 = tested on: LOC_OS01G60700-cb002
# Summary of the method: as §1
# LOC_OS01G63280-cb003 = tested on: LOC_OS01G63280-cb003
# Summary of the method: as §1
# LOC_OS01G67340-cb003 = tested on: LOC_OS01G67340-cb003
# Summary of the method: as §1
# LOC_OS01G70970-cb002 = tested on: LOC_OS01G70970-cb002
# Summary of the method: as §1
# LOC_OS02G07810-cb001 = tested on: LOC_OS02G07810-cb001
# Summary of the method: as §1
# LOC_OS02G08530-cb003 = tested on: LOC_OS02G08530-cb003
# Summary of the method: as §1
# LOC_OS02G14120-cb001 = tested on: LOC_OS02G14120-cb001
# Summary of the method: as §1
# LOC_OS02G17970-cb001 = tested on: LOC_OS02G17970-cb001
# Summary of the method: as §1
# 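Also: purified Escherichia coli-expressed rice kinase domain construct.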
SMILES,thermal shift delta Tm (LOC_OS01G01410-cb001) [°C],thermal shift delta Tm (LOC_OS01G02750-cb003) [°C],thermal shift delta Tm (LOC_OS01G10900-cb004) [°C],thermal shift delta Tm (LOC_OS01G13800-cb001) [°C],thermal shift delta Tm (LOC_OS01G14860-cb001) [°C],thermal shift delta Tm (LOC_OS01G21960-cb002) [°C],thermal shift delta Tm (LOC_OS01G39600-cb002) [°C],thermal shift delta Tm (LOC_OS01G48390-cb002) [°C],thermal shift delta Tm (LOC_OS01G51400-cb002) [°C],thermal shift delta Tm (LOC_OS01G52050-cb004) [°C],thermal shift delta Tm (LOC_OS01G57100-cb003) [°C],thermal shift delta Tm (LOC_OS01G60330-cb001) [°C],thermal shift delta Tm (LOC_OS01G60700-cb002) [°C],thermal shift delta Tm (LOC_OS01G63280-cb003) [°C],thermal shift delta Tm (LOC_OS01G67340-cb003) [°C],thermal shift delta Tm (LOC_OS01G70970-cb002) [°C],thermal shift delta Tm (LOC_OS02G07810-cb001) [°C],thermal shift delta Tm (LOC_OS02G08530-cb003) [°C],thermal shift delta Tm (LOC_OS02G14120-cb001) [°C],thermal shift delta Tm (LOC_OS02G17970-cb001) [°C]
CCS(=O)(=O)N1CCN(c2ccc(Nc3ncc(C(N)=O)c(NC4CC4)n3)cc2)CC1,5.29,1.8,1.08,0.55,3.61,2.53,4.63,1.17,1.11,5.37,0.76,9.63,1.4,1.68,3.04,7.22,0.35,3.19,5.36,1.18
N#CCNC(=O)c1ccc(-c2ccnc(Nc3ccc(N4CCOCC4)cc3)n2)cc1 [Momelotinib (CYT387)],2.55,0.08,1.02,0.1,5.59,2.72,2.38,0.91,0.13,3.27,1.85,6.73,1.01,0.32,1.56,0.41,0.78,1.72,9.13,0.53
C[C@@]1(C(=O)Nc2ccc(F)nc2)CCCN1c1nc(Nc2cc(C3CC3)n[nH]2)c2cccn2n1,1.85,3.65,0.11,0.04,3.52,0.38,4.9,1.12,0.67,0.49,0.92,-2.64,0.85,0.6,-0.49,1.02,1.05,0.71,8.77,0.26
"Cc1cc(Nc2ncnc3ccc(NC4=NC(C)(C)CO4)cc23)ccc1Oc1ccn2ncnc2c1 [Irbinitinib (ARRY-380, ONT-380)]",0.46,-5.11,0.3,-0.06,-1.49,-0.98,-4.96,-0.78,-3.07,1.03,1.92,0.15,-0.86,-1.49,-1.04,-0.85,-0.86,0.22,0.7,0.09
Oc1cc(O)cc(/C=C/c2ccc(O)c(O)c2)c1 [Piceatannol],1.39,1.52,0.74,1,1.02,-0.47,1.51,1.02,0.39,1.1,-0.61,1.29,1.12,1.07,0.13,0.59,1.77,1.3,0.89,1.38
